Our source for the growth values is PubChem BioAssay (NCI).

Compounds without any hit were thinned out: in the full panel of roughly 83,000, 20% have a hit.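 Interpretation: 100, growth as untreated; towards 0, rising growth inhibition; 0, no net growth; 0 to -100, cell death. Compounds scoring below 10 were considered active.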 Values without a mark were called inactive. Active and inactive are the calls of the source.

Common to all, as to test: NCI-60 one-dose screen, 48 h (100 = growth as untreated, 0 = no growth, -100 = all killed)
Holding throughout (conditions): 10 µM unless noted

Assay [1] relates to NCI-H23 lung.
In assay [2] the test system is NCI-H226 lung.
Assay [3] deals with NCI-H322M lung.
Assay [4] concerns HOP-62 NSCLC.
The test system of assay [5] is NCI-H460 lung.
Assay [6] concerns HOP-92 NSCLC.
For assay [7], the system named is A549/ATCC NSCLC.
The test system of assay [8] is 786-0 renal.
In assay [9] the test system is COLO 205 colon.
Assay [10] has as its system DU-145 prostate.
The subject of assay [11] is K-562 leukemia.
Assay [12] concerns MALME-3M melanoma.
Assay [13] concerns MDA-MB-231 breast.
Assay [14] concerns RXF 393 renal.
In assay [15] the test system is SF-268 CNS.
The subject of assay [16] is SF-295 CNS.
Assay [17] has as its system SF-539 CNS.
Assay [18] relates to UACC-257 melanoma.
Assay [19] deals with M14 melanoma.
For assay [20], the system named is NCI-H522 lung.

With `COc1cccc2nc3n(c12)C(c1c(F)cccc1F)SC3` (stereo not given), the growth in assay [1] was 94.8%; in assay [2] it was 82.7%; in assay [3], 102%; in [4], 104%; in assay [5], 99%; in [6], 46.4%. Further, the growth is 98% in assay [7]; 101% in [8]; 106% in assay [9]; 128% in assay [10]; 84.6% in [11]; 101% in assay [12]. Further, the growth in [13] is 93.2%; in assay [14], 105%; in assay [15] it was 108%; in [16], 99.9%; in assay [17], 95.7%; in [18], 100%. For the same molecule, the growth in [19] was 111%.
For the molecule `Cc1ccc(-c2nc(N3CCN(C(=O)c4ccc(OC(F)(F)F)cc4)CC3)c3ccccc3n2)cc1`, the growth in [1] is 94.9%; in assay [2], 83.6%; in [3], 93%; in [4] it was 99.3%; in [5], 92.8%; in assay [6] it was 103%. For the same molecule, the growth in assay [7] is 71.6%; in [8] it was 81.7%; in [9], 91.1%; in assay [10], 90.8%; in [11], 70%; in assay [12], 104%. Further, the growth in [13] is 84.3%; in assay [14] it was 88.5%; in assay [15] it was 71.9%; in [16] it was 93.9%; in [17] it was 98.2%; in assay [18], 99.3%. For the same molecule, the growth in assay [19] was 94.9%.
Regarding `S=c1nc(-c2ccccc2)oc(=NC2CCCCC2)n1C1CCCCC1`, the growth is 61.1% in assay [1]; 105% in assay [2]; 28.3% in assay [3]; 62.8% in assay [4]; 10.7% in assay [5]; -24.9% (active) in [6]. In addition, the growth is 31.5% in assay [7]; 43% in assay [8]; 58.8% in [9]; 13.4% in assay [10]; -42.6% (active) in assay [11]; 94.9% in [12]. For the same molecule, the growth is 81.8% in [13]; 81.5% in assay [14]; 34.1% in [15]; 2.95% (active) in [16]; 65.2% in assay [17]; 95% in [18]. The growth in [19] is 84.8%.
For `C=C1C(=O)O[C@H]2[C@H]1CC/C(COC(=O)C(C)c1ccc(CC(C)C)cc1)=C\CC[C@@]1(C)O[C@@H]21` (stereo not given in full), the growth is 25.8% in assay [1]; 83.6% in [2]; 97.9% in assay [3]; 84.7% in assay [4]; 37.9% in assay [5]; -26.8% (active) in [6]. For the same molecule, the growth in assay [20] is -63.8% (active); in assay [7], 75.1%; in assay [8], -93.4% (active); in assay [10] it was 47.2%; in assay [11], -4.97% (active); in assay [12], -25.6% (active). Further, the growth in [13] was -58% (active); in assay [14], -50.1% (active); in assay [15] it was 33.8%; in assay [16], 83.1%; in assay [17], 22.1%; in assay [18], 47.9%. Besides, the growth in assay [19] is 16.1%.
Take `CCOC(=O)c1sc2ncc(-c3ccc(C)cc3)n2c1C`: the growth is 83% in assay [1]; 78.2% in [2]; 92.6% in assay [3]; 87.9% in [4]; 101% in assay [5]; 83.9% in assay [6]. Further, the growth in assay [7] is 97.3%; in assay [8], 106%; in assay [9] it was 99.7%; in assay [10], 97.5%; in [11], 79.4%; in assay [12], 84.2%. The growth in assay [13] is 85.6%; in assay [14], 107%; in assay [15], 106%; in [16], 96.7%; in assay [17], 93.8%; in assay [18] it was 98.3%. Besides, the growth in assay [19] is 87.1%.
Take `CCCCC[C@H](O)C/C=C1/C(=O)C=C[C@@H]1C/C=C\CCCC(=O)O`: the growth was 74.6% in assay [1]; 83.7% in [2]; 91.1% in assay [3]; 84.1% in [4]; 66.9% in assay [5]; 97.2% in assay [6]. The growth is 46.3% in assay [20]; 81% in assay [7]; 83.3% in assay [8]; 67.8% in assay [10]; 30.1% in assay [11]; 116% in [12]. Moreover, the growth in assay [14] was 87.9%; in assay [15], 67%; in [16], 93.7%; in assay [17], 92.8%; in assay [18], 85.8%; in assay [19], 70.1%.
Regarding `O=C(N/N=C/[C@H](O)[C@H](O)[C@H](O)CO)c1ccc(NC(=O)c2cccnc2)cc1`, the growth in assay [1] was 101%; in assay [2] it was 105%; in assay [4], 97.5%; in [5], 104%; in assay [6] it was 103%; in assay [7] it was 99.8%. Moreover, the growth in [8] was 105%; in assay [10], 111%; in assay [11], 105%; in [12], 108%; in assay [13], 94.5%; in assay [14] it was 107%. The growth in [15] was 98.6%; in assay [16], 101%; in assay [17] it was 98.5%; in assay [18], 99.8%; in [19], 102%.
